Screening data deposited in PubChem BioAssay by National Center for Advancing Translational Sciences (NCATS).
Rows were chosen to be rich in hits. Some 11% of all compounds tested hit in one or more screens of this group.
Pf growth 96h: Primary qHTS for delayed death inhibitors of the malarial parasite plastid, 96 hour incubation. AID 504834, 2011. Potency, µM (top dose mostly 28.7 µM), for the others: at the highest dose activity change, negative = inhibition, actives largely listed as inhibitors. P. falciparum luciferase reporter growth, 96 h. hit rate 6.9% among 320,000
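Luminescence readout: decreased luciferase signal marks inhibited growth of reporter-expressing P. falciparum in infected red cells (2% hematocrit, 0.05% parasitemia final), exposed to compound two generations (96 h, 37 C, 5% CO2).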
HCV inhibitor: qHTS Assay for Inhibitors of Hepatitis C Virus (HCV); Huh7.5.1 HCVcc-Cre infection, luciferase reporter, 44 h; Potency, µM (highest dose often 41.8 µM), for inactives: at the top dose activity change, negative = inhibition, usual class: inhibitors; hit rate 3.4% among 340,000; AID 651820, 2012
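Compounds are dispensed onto cells plated 4 h earlier at 1,000 per well, with HCVcc-Cre virus (about 0.5 moi) added next. Following 44 h of culture, luminescent signal is measured for 15 sec after 15 min with substrate at room temperature.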
AMA1 RON2 block: qHTS for Inhibitors of AMA1-RON; Towards Development of Antimalarial Drug Lead: Primary Screen; Plasmodium falciparum AMA1 (3D7) - RON2 peptide interaction; AID 720542, 2013; AlphaScreen AMA1-biotinylated RON2 peptide binding; Potency, µM (titrated, usually from 58.2 µM), inactives show at the highest dose activity change, negative = inhibition, most hits filed as inhibitors; hit rate 0.2% among 360,000;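 note: 0% = vehicle wells and -100% = peptide control; nearly all actives have a fitted effect of over 45% in size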
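AMA1 (3D7) with his tag at 25 nM final met compounds first, then biotinylated RON2 peptide at 25 nM; detection used donor plus acceptor beads, 10 µg/mL apiece, read by AlphaScreen after 30 min at room temperature.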
Pf growth 48h: Primary qHTS for delayed death inhibitors of the malarial parasite plastid, 48 hour incubation | P. falciparum luciferase growth in erythrocytes, 48 h | Potency, µM (titrated, usually from 28.7 µM), without a hit: at the highest dose activity change, negative = inhibition, actives largely listed as inhibitors | hit rate 5.9% among 310,000
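Read-out is firefly luciferase luminescence from an integrated reporter in P. falciparum, so falling signal marks reduced parasite growth. Infected erythrocytes were at 2% hematocrit and 0.1% parasitemia (final) in Albumax-supplemented RPMI 1640.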
* = called active by the depositor; i = inactive; ? = inconclusive; . = not tested or not shown; [ ] = remark or other dose. Calls come from the whole dose curve; as a rule, active = well fitted curve in the direction sought with a large enough effect; inconclusive = small, poorly fitted or top-dose-only effect, or another doubt; inactive = no such curve, though single readings can be large; an effect the other way counts as inactive or inconclusive. Unless noted, % is set by controls: 0 for no effect and ±100 for the full control effect; potency is the fitted concentration of half-maximal effect.

SMILES	Pf growth 96h	HCV inhibitor	AMA1 RON2 block	Pf growth 48h
Cc1ccc2nc(-c3ccncc3)cc(-c3ccccc3)c2c1	9.28µM*	11.2µM*	-5.9%	10.4µM*
CCCCOc1ncnc2c1[nH]c1ccc(C)cc12	336.8%	-74.9%	-1.3%	202.8%
CCc1ccc(OCC(=O)NN2Cc3ccccc3C2=N)cc1	?	?	0.0%	16.7%
CCCCN(C(=O)CSc1cc(C)c2ccccc2n1)c1c(N)n(Cc2ccccc2)c(=O)[nH]c1=O	?	9.9%	-11.8%	-11.2%
CSCCC(NC(=O)c1ccco1)C(=O)NC1CCCCCC1 (stereo unspecified)	13.4%	-4.3%[8.37 µM]	-21.2%	12.1%
COc1cc(C(=O)N2CCN(S(=O)(=O)c3ccc(C)cc3)CC2)ccc1OCc1c(C)noc1C	.	-14.0%	0.4%	4.15µM*
COc1ccc(OC)c(NC(=O)C2CCN(S(=O)(=O)c3ccc4c(c3)CC(C)N4C(C)=O)CC2)c1 (stereo unspecified)	14.7µM*	-16.4%	-9.8%	?
CC(=O)c1c(C)[nH]c(C(=O)COc2ccc3ccc(=O)oc3c2)c1C	?	8.91µM*	-15.1%	10.4µM*
CCC(C)Sc1ccc([C@@H]2[C@H]3C(=O)N(CC)C(=O)[C@H]3[C@]3(C(=O)OC)CCCN23)cc1OC (stereo partly specified)	10.4µM*	-1.9%	-15.7%	11.7µM*
COc1ccc2[nH]c3c(NCCC4=CCCCC4)ncnc3c2c1	3.7µM*	2.82µM*	?	2.9%
NC(N)=NN=C(/C=C/c1ccc([N+](=O)[O-])o1)/C=C/c1ccc([N+](=O)[O-])o1	3.01µM*	.	.	2.39µM*
CCCCCC(=O)NC(NC(=S)N1CCOCC1)C(Cl)(Cl)Cl (stereo unspecified)	-2.7%	-7.5%	-16.7%	8.28µM*
CC(C)[C@H](NC(N)=O)C(=O)Nc1cccc(S(=O)(=O)N2CCOCC2)c1	-20.2%[1.15 µM]	24.6%	-6.3%	8.8%
S=C(Nc1ccccc1)N1CCN(C(=S)Nc2ccccc2)CC1	5.22µM*	.	.	0.0%
CC(C)C[C@H]1CN=C(Nc2ccccc2)N1CC1CCC(C(C)(C)C)CC1 (stereo partly specified)	7.38µM*	11.2µM*	-10.9%	8.28µM*
CCN(CC)S(=O)(=O)c1ccc(N2CCOCC2)c(NC(=O)CC(C)(C)C)c1	?	-1.7%	4.9%	?
COc1ccc(OC)c(NC(=O)CN(c2ccc(C(C)C)cc2)S(=O)(=O)c2c(C)noc2C)c1	10.4µM*	?	-6.2%	.
NC(=NCCc1ccccc1)NS(=O)(=O)c1ccccc1F	24.2%	14.2%	-2.2%	8.8%
CCOC1=C2[C@H](c3ccccc3)N(S(=O)(=O)c3ccc(C)cc3)[C@H](C(C)C)[C@H]2n2c(=O)n(-c3ccccc3)c(=O)n2C1	.	.	5.0%	.
COc1ccc(-c2nonc2NC(=O)c2ccco2)cc1OC	?	7.4%	8.9%	?
O=C(Nc1ccc(Cl)cc1)NC1CCCC1Cc1ccco1 (stereo unspecified)	?	-19.0%	6.2%	10.4µM*
O=c1c2ccccc2c(C=Nc2cccc(S(=O)(=O)NCc3ccco3)c2)c(O)n1-c1ccc(Cl)cn1	?	?	-5.9%	14.7µM*
Cc1cc(C)n(C(=O)CNC(=O)c2ccc(Cl)cc2Cl)n1	34.0%	5.8%	-10.8%	24.9%
CC(C)N(C(=O)N1CCN(c2ccnc3cc(Cl)ccc23)CC1)C(C)C	8.28µM*	?	-4.0%	8.28µM*
CN(C)S(=O)(=O)c1ccc(C(=O)Nc2cc(S(=O)(=O)Nc3ccccc3Cl)ccc2N2CCCCC2)cc1	1.31µM*	?	4.7%	2.33µM*
SMILES	Pf growth 96h	HCV inhibitor	AMA1 RON2 block	Pf growth 48h
O=C(Nc1ccc(C(=O)N2CCOCC2)cc1)Nc1cccc2ccccc12	?	6.3%	2.7%	155.2%
CCn1c(SCC(=O)c2ccc(C)cc2)nnc1-c1ccoc1C	14.7µM*	-19.4%	22.0%	-10.5%
Cc1ccc(-c2cc(C(=O)Nc3ccc(S(=O)(=O)Nc4ncccn4)cc3)[nH]n2)c(O)c1C	9.28µM*	-6.4%	45.6%	?
Cc1ccc(-c2c(C(=O)N(C)Cc3ccccc3)oc(=O)c3ccccc23)cc1	4.65µM*	0.3%	-17.8%	?
COc1ccc(NC(=O)NNC(=O)c2ccccc2-n2cccc2)cc1OC	?	5.2%	62.3%	0.9%
CC(=O)N=c1sc2cc(C)ccc2n1C	9.28µM*	9.6%	0.1%	82.5%
Cc1ccc(C(=O)N2CCN(c3ccc([N+](=O)[O-])c(NCc4cccnc4)c3)CC2)cc1	3.7µM*	12.6µM*	-27.6%	8.28µM*
C#CCOCCOCCOCCNc1nc(N2CCN(C(=O)Cn3cc(CCCN=C(N)N)nn3)CC2)nc(N2CCN(C(=O)[C@H]([C@@H](C)CC)n3cc(CCCN=C(N)N)nn3)CC2)n1	0.037µM*	-5.5%[8.37 µM]	.	1.17µM*
CC(C)(C)NC(=O)CSc1ncnc2c1cnn2-c1ccccc1	0.0%	-12.4%	-2.6%	?
Cc1ccc2oc(=O)c(/C=C(\O)c3sc(C)nc3C)nc2c1	10.4µM*	10.7%	33.0%	?
O=C(NCCCN1CCCC1)C1CCC(=O)N1C1CCCCC1 (stereo unspecified)	7.0%	18.7%	7.0%	30.4%
CN(C)C(=O)CSc1ccc(S(=O)(=O)N2CCCC2)cn1	-0.7%	?	-2.2%	?
Cn1nc(Oc2ncc(C(F)(F)F)cc2Cl)cc1C(F)(F)F	25.7%	10.8%	14.9%	306.9%
CC(C)NCCCOc1ccc(Cl)cc1Br	?	-13.7%	7.3%	?
O=C(c1ccc2c(c1)N(Cc1ccc(F)cc1)CCS2)N1CCOCC1	10.4µM*	-3.1%	13.0%	-0.4%
CC(C)(C)NC(=O)CN1CCN(C(=O)CCl)CC1	-22.0%	-25.7%	-5.9%	?
CCN1CCN(c2c(S(=O)(=O)c3ccc(C)c(C)c3)cnc3ccc(F)cc23)CC1	2.33µM*	-5.4%	-5.4%	?
Cc1ccc2[nH]c3c(N4CCN(Cc5ccccc5)CC4)ncnc3c2c1	.	?	-12.9%	1.65µM*
Cc1ccnc(NC(=O)c2ccccc2NC(=O)c2ccc(Cl)cc2Cl)c1	-106.6%	10µM*	22.4%	?
Cc1cc(C)cc(N2CCCn3c2nc2c3c(=O)[nH]c(=O)n2C)c1	-5.0%	7.0%	0.0%	-1.1%
